This note sets out measurements from ChEMBL document CHEMBL3988442, “University of Dundee, Small-Polar-MMV Screening Library” (2021).

Molecules are shown by their SMILES. In all, about 48,000 compounds went through this assay and about 13,000 (27%) showed an effect of 50% or more. This is one part of the list.

The experiment has as its system Wolbachia pipientis. In words: Anti-Wolbachia Cell-Based Screen. It is filed as functional. The arrangement: scale not given: in the data most compounds retested in dose-response had high values. The note with it: 5 µM.
For `CO[C@H]1CN(Cc2ccccc2F)[C@@H]2CCCO[C@H]12`, the “Percent Effect” value is 2.761%.

With `COc1ncc(-c2ccc(NC(C)=O)cc2)c(OC)n1`, the “Percent Effect” value worked out at 97.6%.

Turning to `COc1cc(C)nc(N2CCN(C(=O)CCc3ccsc3)CC2)n1`, the “Percent Effect” value is on record as 17.96%.

Consider `CC(C(=O)N1CCc2sccc2C1)N1CCCN(C2CC2)CC1` (stereo unspecified), for which the “Percent Effect” value is reported as 6.579%.

As to `CC(C)CO[C@H]1CN(S(=O)(=O)c2cn(C)cn2)[C@@H]2CCCO[C@H]12.O=C(O)C(F)(F)F`, the “Percent Effect” value is given as -4.682%.

Take `CN1CC[C@H](c2ccccc2)[C@@H]2[C@H]1CCCCN2C(=O)c1cnccn1`: the “Percent Effect” value was found to be -5.726%.

As to `Cc1nc(C)n(CC2CCCN2CC(=O)Nc2cc(C(C)C)no2)n1` (stereo unspecified), the “Percent Effect” value came out at -1.165%.

`Cc1csc(C2CCCCN2C(=O)Cn2cncn2)n1` (stereo unspecified): the “Percent Effect” value is reported as -6.402%.

Consider `NC(=O)C(CNC(=O)CCc1ccccc1)Cc1ccc(F)cc1` (stereo unspecified), for which the “Percent Effect” value is listed as 119.3%.

Consider `Cc1ccccc1C(C)CC(=O)N1CC[C@H](O)C1` (stereo partly specified), for which the “Percent Effect” value is reported as -9.659%.

Consider `Cc1ccc(C(C(=O)NCCc2nc(C)cc(=O)[nH]2)N(C)C)cc1` (stereo unspecified), for which the “Percent Effect” value came to -13.39%.

In the case of `CC(C)c1nc(C2CCCN2CCN2CCCCC2)no1` (stereo unspecified), the “Percent Effect” value amounted to 99.79%.

Turning to `COc1cc(Nc2c(C#N)c(=O)n(C)c(=O)n2C)cc(OC)c1`, the “Percent Effect” value is on record as 0.2169%.

With `CC(CCN1CCCC1=O)NCc1cnc(C2CCC2)s1` (stereo unspecified), the “Percent Effect” value is listed as 5.748%.

Turning to `CSCCC1CC(=O)Nc2cc(O)c(C)cc21` (stereo unspecified), the “Percent Effect” value came out at 3.121%.

`Cc1cc(NC(=O)CCN2CCCCC2Cn2cccn2)no1` (stereo unspecified): the “Percent Effect” value worked out at 107.3%.

Regarding `COc1cccc(CNc2c(C)cnc3c2c(=O)n(C)c(=O)n3C)c1`, the “Percent Effect” value is recorded as -20.05%.

`COCC(C)N(C)C(=O)NC1CCN(c2ncccn2)CC1` (stereo unspecified): the “Percent Effect” value is reported as 0.8848%.

`CC(Cn1cccn1)NC(=O)CCc1ccc(S(N)(=O)=O)cc1` (stereo unspecified): the “Percent Effect” value is given as 6.181%.

In the case of `CN1CCC(c2cccc(NCc3nccn3C)n2)CC1`, the “Percent Effect” value came out at 108.8%.

Regarding `O=c1[nH]c2c(c(=O)n1C1CCCCC1)CCC2NCCc1ccccc1` (stereo unspecified), the “Percent Effect” value was 24.49%.

As to `COCCn1ccc2cc(C(=O)N3CCN(S(C)(=O)=O)CC3)ccc21`, the “Percent Effect” value is 125.8%.

For the compound `Cc1noc(C)c1CN1CC[C@H]2[C@@H]1CCC(=O)N2CC1CCOCC1.O=C(O)C(F)(F)F`, the “Percent Effect” value turned out to be 107.1%.

In the case of `O=C(C1CCOC1)N1Cc2ccccc2OC2(CCOCC2)C1` (stereo unspecified), the “Percent Effect” value worked out at 110.4%.

For `Cn1cccc1C(=O)N1C[C@@H]2CCCO[C@@H]2[C@H](N2CCOCC2)C1`, the “Percent Effect” value is reported as 10.78%.

For `Cc1ccc2c(c1)SCC(=O)N2CC(=O)N1CCC[C@H]1c1nc(C)no1`, the “Percent Effect” value is reported as 9.485%.

As for `O=C(O)C(F)(F)F.O=C(O)C(F)(F)F.c1ccc(OC[C@]23COC[C@H]2CN(c2ncccn2)C3)nc1`, the “Percent Effect” value is -14.79%.

On to `O=C(c1n[nH]cc1Cl)N1CCOC(Cc2cccc(C(F)(F)F)c2)C1` (stereo unspecified), for which the “Percent Effect” value is 16.6%.

In the case of `CCN1CCn2c(C)cnc2C12CCN(C(=O)C(C)C)CC2.O=C(O)C(F)(F)F.O=C(O)C(F)(F)F`, the “Percent Effect” value is recorded as 108.7%.

Turning to `O=C(NCc1ccccn1)[C@@H]1CC[C@@H]2[C@@H](CCN2c2ncc(F)cn2)O1.O=C(O)C(F)(F)F.O=C(O)C(F)(F)F`, the “Percent Effect” value was 7.451%.

Take `CC(C)c1cc(C(=O)N2CCC3(CCc4ccccc4C(=O)N3)C2)no1` (stereo unspecified): the “Percent Effect” value is 122.1%.

As to `CC(=O)Nc1c(C)noc1/C=C\c1ccc(S(=O)(=O)NC2CC2)cc1`, the “Percent Effect” value is 127.5%.

With `c1csc(-c2noc(CC3CCCO3)n2)c1` (stereo unspecified), the “Percent Effect” value is listed as 5.637%.

In the case of `O=C(NCC1CC1)c1nc(COc2ccc3c(c2)OCO3)no1`, the “Percent Effect” value was 5.191%.

Turning to `CC(=O)N1CCCN(C(=O)Cc2c(C)nc(C)[nH]c2=O)CC1`, the “Percent Effect” value is -4.556%.

For the compound `O=C1NCCCc2[nH]c(Cc3cccc(Cl)c3)nc21`, the “Percent Effect” value is -5.245%.

In the case of `Cc1nc(CN2CCCCC2CCc2cccs2)co1` (stereo unspecified), the “Percent Effect” value is given as 96.55%.

For `CN1CCN(c2ncnc3c2CCN(Cc2nccn2C)CC3)CC1`, the “Percent Effect” value is listed as -1.995%.

As for `Cc1cccc(S(=O)(=O)N2C[C@H]3C[C@H](C(=O)NC4CCC4)[C@@H](C2)O3)c1`, the “Percent Effect” value is -10.53%.

`NC(=O)c1cc2c(nc1CCOc1ccc(F)cc1)CCC2`: the “Percent Effect” value was 109.9%.

Regarding `Cc1ccccc1CNc1nc(O)cc(C2CC(=O)N(C)C2)n1` (stereo unspecified), the “Percent Effect” value is reported as -5.04%.

For `CCN1CCC(CC(=O)N2CCc3sc(C(=O)N(C)C)cc3C2)CC1`, the “Percent Effect” value turned out to be -40.78%.

For the compound `O=C(NCCn1ccnc1)N1CCN(Cc2ccsc2)CC1`, the “Percent Effect” value is listed as 102.5%.

For `Cl.NC(CC1CCCC1)c1ccccc1` (stereo unspecified), the “Percent Effect” value is reported as -1.351%.

In the case of `COCc1cc(N(C)Cc2ccccn2)nc(C(C)(C)C)n1`, the “Percent Effect” value is recorded as -4.697%.

For `COc1cccc(CN(Cc2ncc[nH]2)Cc2ccco2)c1.O=C(O)CC(O)(CC(=O)O)C(=O)O`, the “Percent Effect” value is reported as 114.4%.

On to `CC(=O)c1sc(C(NC(=O)c2ccccc2)C2CC2)nc1C` (stereo unspecified), for which the “Percent Effect” value is 5.718%.

On to `Cc1noc(C)c1CN1CCc2cnn(C)c2C1COCC1CC1.O=C(O)C(F)(F)F.O=C(O)C(F)(F)F` (stereo unspecified), for which the “Percent Effect” value is reported as -11.43%.

Regarding `CC(=O)NCC(=O)N1CCn2cc(CN3CCCCC3)nc2C1.O=C(O)C(F)(F)F`, the “Percent Effect” value is -3.049%.

Regarding `CCn1cc(SCC(=O)N2CCCC(O)(CO)C2)c2ccccc21` (stereo unspecified), the “Percent Effect” value is -16.21%.

Consider `Cc1nc(O)c2nnn(C[C@H]3CCCN3C(=O)c3cccc(F)c3)c2n1`, for which the “Percent Effect” value is recorded as -3.685%.

As for `COCC1CCCN(C(=O)c2ccccc2NCc2cccnc2)C1` (stereo unspecified), the “Percent Effect” value stood at 97.72%.

In the case of `CCc1oc(C(=O)NCCSc2ncn[nH]2)cc1CN1CCCC1`, the “Percent Effect” value was determined as 77%.

Consider `COc1ccc(CN)c(OC(F)F)c1.Cl`, for which the “Percent Effect” value is -5.611%.

Turning to `CCN(c1ccc(C(=O)N2CCC(C(N)=O)CC2)cc1)S(=O)(=O)CC`, the “Percent Effect” value is listed as 125.1%.

For the compound `CSC1(CNC(=O)c2ccn(-c3ccccc3F)n2)CCOCC1`, the “Percent Effect” value is recorded as -3.806%.

On to `O=C(Nc1cnccn1)[C@@H]1COC[C@H]2CN(c3ncc(F)cn3)C[C@H]21`, for which the “Percent Effect” value amounted to -14.05%.

On to `Cc1cccc(CN2CCN(C(=O)c3cc(C4CC4)[nH]n3)CC2)c1`, for which the “Percent Effect” value is 106.2%.

On to `CCc1cnc(C)nc1NC(CC)c1ncnn1CC` (stereo unspecified), for which the “Percent Effect” value was 9.184%.

On to `CC(C)(C)c1noc(OCC(=O)NC2CCCC2)n1`, for which the “Percent Effect” value is listed as -14.46%.

As for `CN(C)CCCN1CC2(CCN(C3CCCOC3)CC2)OC1=O` (stereo unspecified), the “Percent Effect” value is recorded as -5.756%.

On to `O=C(C1CCC1)N1CCC(C2CCN(Cc3ccc(Cl)cc3)C2)CC1` (stereo unspecified), for which the “Percent Effect” value is 11.03%.

Take `COc1cccc(C(C(=O)O)N2CCCN(C3CCCC3)CC2)c1OC` (stereo unspecified): the “Percent Effect” value is on record as 17.91%.

Turning to `CN1C(=O)CO[C@H]2CN(C(=O)Nc3ccc(F)cc3)C[C@H]21`, the “Percent Effect” value is -3.92%.

In the case of `CCc1cnc(CN(C)C(=O)Nc2cnc3c(c2)c(C)nn3C)s1`, the “Percent Effect” value is on record as -8.075%.

Consider `CCC(C)NC(=O)c1nn(C)c(NC(=O)c2ccccc2OC)c1F` (stereo unspecified), for which the “Percent Effect” value is 131.5%.

Consider `CNC(=O)c1cccc(C2CNCCN2C)c1` (stereo unspecified), for which the “Percent Effect” value stood at -21.17%.

In the case of `COc1ccccc1C(=O)N1CCN(CCc2scnc2C)CC1`, the “Percent Effect” value is given as -5.378%.

Take `COc1ccccc1OC1CN(C(=O)Cc2c(C)nc3ccccn23)C1`: the “Percent Effect” value came to -17.73%.

`COC1CCN(CCNC(=O)NCC(C)c2cccc(C)c2)CC1` (stereo unspecified): the “Percent Effect” value is given as 5.114%.

On to `Cc1ccc(CN(Cc2[nH]cnc2C)C2CC(C)(C)NC(C)(C)C2)o1.O=C(O)CC(O)(CC(=O)O)C(=O)O`, for which the “Percent Effect” value is given as 115.3%.

Consider `Cc1ccc2c(c1)c(CNC(=O)C1CCN(C(=O)C3CC3)CC1)nn2C`, for which the “Percent Effect” value amounted to -8.87%.

On to `O=C(O)C(F)(F)F.O=C(c1ccccn1)N1CCCC2(CCN(c3ccsc3)C2=O)C1` (stereo unspecified), for which the “Percent Effect” value is 9.828%.

As to `COCCNC(=O)Cn1c(-c2ccc(F)cc2)nc(C)c(CCO)c1=O`, the “Percent Effect” value was 103.8%.

As to `OCCN1CCN(Cc2coc(-c3ccccc3)n2)CC1`, the “Percent Effect” value was 106.5%.

As for `CN(CCO)C(=O)Nc1ccn(-c2cccc(C(F)(F)F)c2)n1`, the “Percent Effect” value was found to be -1.058%.
